Measured values from PubChem BioAssay (NCI).
The panel holds about 83,000 compounds, 20% with a hit somewhere; the sample as a whole holds those more often.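 Values shown are percent growth following 48 h exposure of cells in 96-well plates to a single concentration of compound; below 10 was considered active.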 A number with no mark means an inactive call. The source made the active and inactive calls.

Key:
Test in all cases: NCI-60 one-dose screen, 48 h (100 = growth as untreated, 0 = no growth, -100 = all killed)
SK-MEL-2 melanoma = details: 10 µM unless noted
EKVX NSCLC = details: 10 µM
SN12C renal = details: 10 µM unless noted
UO-31 renal = details: 10 µM unless noted
TK-10 renal = details: 10 µM unless noted
ACHN renal = details: 10 µM unless noted
CAKI-1 renal = details: 10 µM unless noted
A498 renal = details: 10 µM unless noted
CCRF-CEM leukemia = details: 10 µM
MOLT-4 leukemia = details: 10 µM unless noted
SR leukemia = details: 10 µM unless noted
RPMI-8226 leukemia = details: 10 µM unless noted
OVCAR-8 ovarian = details: 10 µM unless noted
OVCAR-5 ovarian = details: 10 µM unless noted
OVCAR-4 ovarian = details: 10 µM unless noted
SK-OV-3 ovarian = details: 10 µM unless noted
IGROV1 ovarian = details: 10 µM unless noted
OVCAR-3 ovarian = details: 10 µM unless noted
HS 578T breast = details: 10 µM unless noted
NCI/ADR-RES ovarian = details: 10 µM unless noted

Row | SMILES | growth (SK-MEL-2 melanoma) | growth (EKVX NSCLC) | growth (SN12C renal) | growth (UO-31 renal) | growth (TK-10 renal) | growth (ACHN renal) | growth (CAKI-1 renal) | growth (A498 renal) | growth (CCRF-CEM leukemia) | growth (MOLT-4 leukemia) | growth (SR leukemia) | growth (RPMI-8226 leukemia) | growth (OVCAR-8 ovarian) | growth (OVCAR-5 ovarian) | growth (OVCAR-4 ovarian) | growth (SK-OV-3 ovarian) | growth (IGROV1 ovarian) | growth (OVCAR-3 ovarian) | growth (HS 578T breast) | growth (NCI/ADR-RES ovarian)
1 | COc1ccc(Cn2cc3c(c2-c2ccc(OC)cc2)CCc2cnoc2-3)cc1 | 31% | 49.4% | 26.5% | 25.7% | 69.1% | 30.7% | 14.8% | 3.78% (active) | 9.28% (active) | 23.7% | 1.81% (active) | 16.7% | 23.8% | 52.2% | 35.9% | 3.54% (active) | -2.82% (active) | -18.2% (active) | -2.76% (active) | -3.57% (active)
2 | CC(=O)Nc1ccc(CC#N)cc1Br | 106% | 112% | 107% | 95% | 96.4% | 109% | 96.5% | 79.9% | 107% | 118% | 112% | 109% | 110% | 109% | 98.2% | 104% | 110% | 108% | 89.9% | 116%
3 | C[C@H]1C[C@@H](n2cnc3c(N)nccc32)[C@H](O)[C@@H]1O | 106% | 96.3% | 92.3% | 167% | 119% | 101% | 116% | 120% | 23.6% | 65% | -54.1% (active) | 117% | 99% | 103% | 110% | 117% | 560% | 120% | 109% | 128%
4 | CCC(C)(C)c1ccc(OCCCCCCN2CCNCC2)cc1 | 96.9% | 115% | 88.2% | 63.5% | 90.4% | 42.6% | 70% | 71.2% | 4.24% (active) | 10.4% | -2.78% (active) | -16.4% (active) | 75.2% | 91.6% | 70% | 101% | 87.3% | 69.4% | 64.2% | 76.4%
5 | COC(=O)[C@@H]1[C@H](O)[C@H](C)[C@H](O)[C@H](C)/C=C\C=C(C)C(=O)Nc2c(C)c(OC(C)=O)c3c(c2O)C(=O)C(C)=C2OCOC(=C23)C(C)=C[C@@](C)(O)[C@H](O)[C@@H](C)[C@H]1OC(C)=O | 8.13% (active) | 112% | 112% | 101% | 73.5% | 122% | 116% | 141% | 99.3% | 87.6% | 121% | 97.8% | 104% | 108% | 96.4% | 109% | 3.5% (active) | 137% | 127% | 114%
6 | CCOC(=O)NNc1[nH]c(-c2ccc(OC)cc2)cc1C#N | 105% | 102% | 94.7% | 87.8% | 92.7% | 81.2% | 121% | 99.8% | 7.58% (active) | 8.55% (active) | -2.04% (active) | 91.2% | 99.5% | 87.7% | 153% | 111% | 57.5% | 107% | 96.3% | 88.9%
7 | COC(=O)/C(Br)=C/c1c[nH]c2ccc(Br)cc12 | 88.7% | 76.2% | 88.1% | 46.7% | 78.3% | 86.7% | 69.1% | 92.3% | 23.4% | 52.8% | -6.18% (active) | 53.9% | 86.6% | 72.3% | 87.2% | 92% | -17.7% (active) | 82.6% | 100% | 80.4%
8 | COC1NC(Cl)=C(C#N)C(C#N)(C#N)C1(C)C (stereo not given) | 99.1% | 86.4% | 104% | 85.5% | 113% | 105% | 104% | 110% | 109% | 89.2% | 98.7% | 127% | 107% | 31.6% | 111% | 113% | -21.4% (active) | 123% | 104% | 120%
9 | COc1ccc(Cn2cc3c(c2-c2ccc(O)cc2)CCc2cnoc2-3)cc1 | 43.7% | 28.3% | 40.8% | 35.4% | 72.8% | 34.1% | 15.3% | -1.96% (active) | 14.1% | 24.3% | 11.5% | 26.6% | 34.9% | 41.2% | 48.4% | 12% | 19.7% | -14.7% (active) | 5.28% (active) | -1.58% (active)
10 | COCC(=O)NNc1[nH]c(-c2ccc(OC)cc2)cc1C#N | 108% | 112% | 112% | 95.4% | 92.7% | 110% | 105% | 116% | 55.9% | 81.8% | 102% | 101% | 113% | 98.6% | 127% | 112% | 22.4% | 129% | 104% | 106%
11 | C/C(=N\Nc1cccc(Cl)n1)c1ccccn1 | 21% | 5.56% (active) | 13.6% | -1.99% (active) | 22.7% | 6.24% (active) | 12.7% | -1.3% (active) | 6.2% (active) | 4.01% (active) | 6.31% (active) | 20.8% | 20.2% | 23.5% | 10.5% | 22.5% | 17% | 26.7% | 58.9% | 0.96% (active)
12 | Cc1nc(NC(=O)NC2CCCCC2)sc1C(=O)NN | 21.7% | 119% | 106% | 84% | -14.2% (active) | 97.8% | 132% | 118% | 112% | 116% | 131% | 112% | 102% | 102% | 109% | 116% | 72.2% | 99.5% | 105% | 118%
13 | CC1(C)CC(=O)C2=C(C1)Oc1nc(N)c(C#N)c(N)c1C2c1ccc(F)cc1 (stereo not given) | 107% | 97.4% | 107% | 181% | 72.8% | 107% | 92.3% | 102% | 118% | 74.4% | 55.3% | 163% | 106% | 105% | 102% | 115% | 500% | 121% | 103% | 122%
14 | Nc1cc(N)c2nc(NCCc3ccc(Cl)c(Cl)c3)cnc2c1 | 54.9% | 28.6% | 16.5% | 55.8% | 98.6% | 62.6% | 133% | 88.2% | -63.3% (active) | -69.9% (active) | -69.7% (active) | -48.9% (active) | 32.6% | 31% | -96.7% (active) | 88.8% | 21.3% | -43.4% (active) | 62.1% | 89.6%
15 | O=S(=O)(O)CCI | 102% | 119% | 105% | 95.4% | 95.7% | 112% | 107% | 90.7% | 106% | 120% | 116% | 115% | 113% | 108% | 105% | 111% | 110% | 114% | 100% | 105%
16 | CCOC(=O)C1=C(c2ccccc2)NC(=O)NC1CN1C(=O)c2ccccc2C1=O (stereo not given) | 101% | 130% | 107% | 102% | 111% | 111% | 105% | 118% | 54.4% | 2.02% (active) | -32.9% (active) | 97.9% | 111% | 100% | 107% | 113% | 98.4% | 111% | 105% | 103%
